# Rows were chosen to be rich in hits. Some 1.3% of all compounds tested hit in one or more screens of this group.
# MBNL1 CUG block: inhibitors of human MBNL1 binding to CUG repeat RNA. 280,000 tested, 0.036% active. Q9NR56. TR-FRET MBNL1-His/biotin-(CUG)12 binding, 665/545 ratio. AID 2675. Potency, µM (highest dose often 57.5 µM), without a hit: top-dose activity change, negative = inhibition, usual class: inhibitors; active = well fitted inhibition curve with a large enough effect in the signal ratio, with a control signal flat, not every such curve was filed as active; inconclusive = small, poorly fitted or top-dose-only effect, or effect the other way, or a change in a side signal; inactive = no such curve, though single readings can be large or run the other way; the % refers to the signal ratio; also: potency is read from the fitted curve at half-maximal effect; % is scaled to controls: 0 for no effect and ±100 for the full control effect
#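 His-tagged MBNL1 binding to biotinylated (CUG)12 RNA was measured by TR-FRET using terbium anti-His antibody (0.055 ng/ul final) and streptavidin-XL665 (5 nM final). Compounds were titrated 92 nM to 58 uM; 60 min at room temperature.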
# TRPV1 potentiator: enhances activation of the human vanilloid receptor TRPV1; Q8NER1; TRPV1-expressing cells, Fluo-8 calcium influx, capsaicin EC20 potentiation; potentiation, % at 8.33 µM; 320,000 tested, 0.02% active; in the data active = potentiation above about 80%; inconclusive = between about 30% and that limit; also: 0% is about no effect
#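 TRPV1-expressing cells were cultured overnight at 35.5C and loaded with Fluo-8 calcium dye for 40 to 90 min at room temperature. After a 10 s baseline, compound was added and calcium influx was read kinetically for 3 min (ex 480/em 520 nm).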
# TRPV1 agonist: agonists of human vanilloid receptor 1 (TRPV1); Q8NER1; TRPV1-expressing cells, Fluo-8 calcium influx, agonist mode; activation, % at 8.33 µM; 320,000 tested, 0.19% active; in the data active = activation above about 80%; inconclusive = between about 30% and that limit; also: 0% is about no effect
#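 Fluo-8 calcium influx in TRPV1-expressing cells, kinetic read (ex 480/em 520 nm). Compound added and read 3 min for agonist activity, followed by capsaicin at EC20 final and 2 min further read for enhancement.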
# hERG WT inh: KCNH2 (human, wildtype) channel inhibition. AID 720551. Q12809. activity change, % at 1.84 µM. 340,000 tested, 0.37% active. U2OS, BacMam KCNH2, thallium flux FluxOr; active compounds read low;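 active = maximum activity change below -70%; inconclusive = maximum activity change between -70% and -50%; inactive = maximum activity change above -50%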; also: % is scaled to controls: 0 for no effect and ±100 for the full control effect
#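 U2OS cells transduced with wild-type KCNH2 virus are loaded with FluxOr dye for 45 min, and thallium flux is measured in kinetic reads before and after stimulation buffer. Rate constants are normalized to DMSO controls.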
# KCNH2 3.1 inh: KCNH2 3.1 (human) potassium channel inhibition | U2OS KCNH2 3.1, thallium flux FluxOr; active compounds read low | activity change, % (tested at about 1.8 µM) | 340,000 tested, 0.95% active;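 active = maximum activity change below -70%; inconclusive = maximum activity change from -70% to -50%; inactive = maximum activity change above -50%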;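 also: thallium influx rate constant from kinetic fluorescence after stimulation buffer; % is scaled to controls: 0 for no effect and ±100 for the full control effect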
#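 Thallium flux read-out: FluxOr dye with Red40 quencher in HBSS/HEPES, 45 min at RT. Rate constants from kinetic reads were normalized to positive and negative DMSO controls. Cells: U2OS virally expressing the 3.1 isoform.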
# An asterisk follows results filed as active; ? = inconclusive; nt = not tested or not shown.
SMILES,MBNL1 CUG block,TRPV1 potentiator,TRPV1 agonist,hERG WT inh,KCNH2 3.1 inh
C[C@H](CO)N1C[C@H](C)[C@@H](CN(C)S(=O)(=O)c2cn(C)cn2)Oc2c(NC(=O)Nc3ccc4c(c3)OCO4)cccc2C1=O,nt,nt,nt,-4,-123*
COc1ccc(CN2CCC(CO)(CCOc3ccccc3)CC2)c(OC)c1C,-12%,-20,4,-14,?
Cc1ccc(C(=O)N/C(=C/c2ccc(F)cc2)C(=O)NCc2ccncc2)cc1,nt,3,29,?,-90*
CC1CCN(S(=O)(=O)c2cc(F)ccc2CN2C(=O)c3cccnc3C2=O)CC1,?,0,3,8,-16
COc1ccccc1C(=O)NC(CCSC)C(=O)NNC(=O)c1ccncc1 (configuration not stated),nt,6,-9,11,4
CSc1nc(N2CCN(Cc3ccc4c(c3)OCO4)CC2)c2ccccc2n1,9%,-1,12,-1,-73*
CCOC(=O)c1c(N)c2cc([N+](=O)[O-])ccc2n1C,nt,0,0,-7,-97*
O=c1[nH]c(CN2CCN(C/C=C/c3ccccc3)CC2)nc2cc(Cl)ccc12,-4%,-5,0,-110*,-99*
Cc1ccc(C(C)C)c(OCC(O)CN2CCc3ccccc3C2)c1 (configuration not stated),3%,-13,14,-113*,1
COc1ccc(C(=O)Nc2ccccc2N2CCN(C(=O)C(C)C)CC2)cc1Cl,-3%,-11,?,-4,-3
COc1ccc(N2CCN(CC(O)COC(c3ccc(F)cc3)c3ccc(F)cc3)CC2)cc1 (configuration not stated),3%,26,-3,-82*,-119*
Cc1ccc(-n2nnnc2CCl)cc1,?,12,-5,-10,-3
CN(C)S(=O)(=O)Nc1ccccc1F,3%,0,-2,-6,-80*
S=c1ncc2[nH]c(=S)[nH]c2[nH]1,nt,nt,nt,-3,3
O=C(Nc1ccccc1N1CCN(C(=O)c2ccc(Cl)cc2)CC1)c1ccc2c(c1)OCO2,18%,6,1,-48,-82*
COc1ccccc1/C=N/NC(=O)c1ccc(=O)n(C)c1,nt,-2,0,0,5
O=C1NC2(CCCCO2)CO1 (configuration not stated),-4%,19,-5,-7,-17
CCOC(=O)C[C@H]1c2ccc(C(F)(F)F)cc2S(=O)(=O)N1c1cccc(OC)c1,nt,nt,nt,-2,1
COc1ccc(-n2c(COc3ccc(C)cc3)nnc2SCc2ccc(C#N)cc2)cc1,-7%,-9,?,14,-34
S=c1[nH]c(-c2ccc(Cl)cc2)cs1,nt,11,-4,-7,-3
Cn1c(N2CCN(S(=O)(=O)c3ccc(Cl)cc3)CC2)nc2ccccc21,-12%,3,1,21,-8
Cc1ccc(Cn2nnnc2CN2CCC(c3nc4ccc(Cl)cc4[nH]3)CC2)cc1,-3%,7,-2,-2,-88*
O=C(NCCN1CCN(Cc2ccc([N+](=O)[O-])cc2)CC1)C(=O)Nc1ccccc1,3%,4,-3,?,-82*
Cc1ccc(S(=O)(=O)Nc2cc(-c3ccc(Cl)cc3)nn2C)cc1,nt,11,1,-18,-174*
O=C(NCCN1CCCC1)c1cccc(Cl)c1,3%,-1,2,5,30
O=C(CN1C(=O)C2C3C=CC(C3)C2C1=O)OCC(=O)c1ccc(Cl)c([N+](=O)[O-])c1 (configuration not stated),nt,nt,nt,-9,3
C=CCn1c(SCC(=O)N2CCc3ccccc3C2)nc2sc(C)c(C)c2c1=O,-14%,-3,?,7,5
CCCCCCSc1ccc([C@H]2N[C@@](CC(C)C)(C(=O)OC)[C@H]3C(=O)N(CC)C(=O)[C@@H]23)cc1,nt,-5,13,-6,0

# Bioassay records from PubChem BioAssay.
